MITF inh = inhibitors of human MITF | AlphaScreen MITF homodimerization, bead proximity signal | inhibition, % at 2.6 µM | actives 0.91% (n = 650,000) | AID 1259374; in the data active means inhibition above about 50%
FBW7 activator = human FBW7 E3 ligase activation, primary screen; AlphaScreen FBW7–phospho-cyclin E peptide binding, activator screen; normalized activity (activation), % at 26.1 µM; actives 0.13% (n = 650,000); AID 1259310; in the data active means normalized activity above about 1.9%;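 further: purified mutant Fbw7 with reduced substrate affinity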
TEAD-YAP inh = TEAD-YAP interaction inhibition; HEK-TIYL cells, TEAD-Gal4/YAP UAS-luciferase luminescence; inhibition, % at 9.12 µM; actives 1.4% (n = 640,000); AID 1259422; in the data active means inhibition above about 32%
GPR151 ag = human GPR151 activation. activation, % at 11.2 µM. actives 1% (n = 650,000). AID 1508602. PathHunter beta-arrestin GPR151 cells, luminescence. Q8TDV0; in the data active means activation above about 4.9%
Target sequence (Q8TDV0 whole entry, looked up): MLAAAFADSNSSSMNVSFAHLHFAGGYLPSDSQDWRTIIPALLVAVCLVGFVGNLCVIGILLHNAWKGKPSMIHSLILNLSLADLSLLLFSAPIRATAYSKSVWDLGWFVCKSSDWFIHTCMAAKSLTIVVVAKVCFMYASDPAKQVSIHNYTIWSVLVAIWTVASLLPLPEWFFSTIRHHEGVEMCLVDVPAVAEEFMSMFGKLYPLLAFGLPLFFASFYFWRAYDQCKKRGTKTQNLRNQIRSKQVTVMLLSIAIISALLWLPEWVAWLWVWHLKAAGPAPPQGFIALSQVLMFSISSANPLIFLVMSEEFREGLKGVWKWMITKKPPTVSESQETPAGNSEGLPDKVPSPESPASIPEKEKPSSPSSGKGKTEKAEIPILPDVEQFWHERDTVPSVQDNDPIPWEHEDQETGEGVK
MITF inh conf = human MITF inhibition, confirmation. AlphaScreen MITF homodimerization, biotin/His-MITF beads. AID 1259372. inhibition, % at 2.6 µM. actives 16% (n = 4,700). shares compounds with MITF inh;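 active means inhibition above a cutoff derived from the DMSO control wells, cut at about 28% in these data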;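 further: inhibitors lower the bead chemiluminescence by keeping MITF from dimerizing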
AlphaScreen intf2 = counter-screen: compounds optically interfering with AlphaScreen; actives 7.6% (n = 4,700); shares compounds with MITF inh; LysRS AlphaScreen counterscreen, signal interference, triplicate; inhibition, % at 2.6 µM;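 active means inhibition above a cutoff derived from the DMSO control wells, cut at about 30% in these data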
Hits are given with their value; 0 = inactive; - = no result given. Sampled rows, rich in hits. Any-hit rate of the full collection: about 3.5%.

SMILES	MITF inh	FBW7 activator	TEAD-YAP inh	GPR151 ag	MITF inh conf	AlphaScreen intf2
CCCNc1cc(NCCCN2CCCC2=O)nc(N)n1	0	0	0	0	-	-
O=C1c2ccccc2C(=O)N1CCN1CCCC2(C1)Nc1ccccc1-n1cccc12 (configuration not stated)	0	0	0	0	-	-
CCCN1C(=O)C(O)(CC(=O)c2ccccc2OC)c2cc(Br)ccc21 (configuration not stated)	0	0	0	0	-	-
CCc1ccc(CN2CCN(C(=O)c3ccccc3F)CC2)cc1	50.8	0	0	0	0	0
CCCCNC(=O)c1ccccc1NC(=O)CC	0	0	0	0	-	-
CCOC(=O)c1sc(NC(=O)COc2c(C)cccc2C)c(C(=O)OCC)c1C	0	0	0	0	-	-
CCOc1cc(CN2CCN(Cc3ccc(SC)cc3)CC2)ccc1OC	54	0	0	0	0	0
CN1CCN(Cc2c3ccccc3cc3ccccc23)CC1	76	0	0	0	0	0
CCCCNCCOc1ccccc1F	65	0	0	0	0	0
COc1cc(CN2CCN(C3CCC(c4ccccc4)CC3)CC2)cc(OC)c1OC (configuration not stated)	69	0	0	0	0	0
COc1ccc(CN2CCN(Cc3ccco3)CC2)c(OC)c1	73.1	0	0	0	0	0
CS(=O)(=O)N1CCN=C1SCc1ccccc1F	52	0	0	0	0	0
CC1(C)CC(=O)C=C(Nc2sc3c(c2C(N)=O)CCCC3)C1	81	0	0	0	0	33
Fc1ccccc1CSc1nnnn1-c1ccc2c(c1)OCO2	0	0	0	0	-	-
CCCCOC(=O)C1=C(C)NC(=O)NC1c1cccc(Cl)c1 (configuration not stated)	0	0	0	0	-	-
COc1cc(OC)c(OC)cc1CN1CCN(Cc2ccccn2)CC1	71	0	0	0	0	0
O=C(C1CCCN(Cc2ccncc2)C1)N1CCc2ccccc2C1 (configuration not stated)	90	0	0	0	0	0
Cc1cc(OCCCCN2CCCC2)ccc1[N+](=O)[O-]	82	0	0	0	0	0
COc1cccc(C(NC(=O)c2ccncc2)c2nccn2C)c1OC (configuration not stated)	0	0	0	0	-	-
O=C(C1CCOC1)N1CCc2nnc(Cc3ccccc3)n2CC1 (configuration not stated)	0	0	0	0	-	-
COc1ccc(CN2CCN(Cc3ccccc3F)CC2)cc1OCc1ccccc1	80	0	0	0	0	0
CCN1CCN(CCCOc2ccc([N+](=O)[O-])cc2)CC1	66	0	0	0	0	0
FC(F)Oc1ccc(Nc2nccc(-c3cncc(N4CCOCC4)c3)n2)cc1	0	0	0	0	-	-
COc1cc(CN2CCN(Cc3ccccc3Br)CC2)c([N+](=O)[O-])cc1OC	71.1	0	0	0	0	0
CCCNc1nc(Nc2ccccc2)c2cnn(C)c2n1	112.3	0	0	0	0	0
SMILES	MITF inh	FBW7 activator	TEAD-YAP inh	GPR151 ag	MITF inh conf	AlphaScreen intf2
COc1cc(Nc2ncnc3nc(N4CCc5ccccc5C4)[nH]c23)cc(OC)c1OC	0	0	0	0	-	-
Oc1cccc(Nc2ncnc3ccc(Br)cc23)c1	0	0	0	0	-	-
O=C(NCCN1CCNCC1)c1cc2ccccc2[nH]1	0	0	0	0	-	-
OC1CCC(Nc2nccn3c(-c4cccc(OC(F)(F)F)c4)cnc23)CC1 (configuration not stated)	0	0	0	0	-	-
CC(=O)c1[nH]c(C)c(C(=O)NC2CCCc3ccccc32)c1C (configuration not stated)	0	0	0	0	-	-
CN(C)CCNC(=S)N1CCN(S(=O)(=O)c2ccccc2[N+](=O)[O-])CC1	73	0	0	0	0	0
COc1cc(NS(=O)(=O)c2ccc(F)cc2)c(OC)cc1Cl	0	0	0	0	-	-
COc1cc(CN2CCN(CCO)CC2)cc([N+](=O)[O-])c1O	74.7	0	0	0	0	0
COc1ccccc1-n1c(=S)sc2c(=O)n(-c3ccccc3)c(SCC(=O)c3ccc(Cl)cc3)nc21	67.7	0	0	0	0	0
CCCN1CCCc2cc(C=O)ccc21	0	0	0	0	-	-
Cc1ccccc1NC(=O)CC(C)S(=O)(=O)c1cc2c(cc1C)NC(=O)CO2 (configuration not stated)	0	0	0	0	-	-
COc1cccc(/C=N/NS(=O)(=O)c2ccc(C)cc2)c1	77	0	0	0	0	0
COc1ccc2cc(/C=N/NC(=O)CSc3ncccn3)c(Cl)nc2c1	0	0	0	0	-	-
Cc1ccc(C2OC3(C(=O)c4ccccc4C3=O)C(c3ccccc3)C23C(=O)c2ccccc2C3=O)cc1 (configuration not stated)	0	0	0	0	-	-
COc1cc2c(cc1OC)C(c1cc3cc4c(cc3[nH]c1=O)OCO4)N(C(=O)C1CC1)CC2 (configuration not stated)	67	0	0	0	0	0
COc1ccc(CNC(=O)N2CCN(CC(=O)c3ccco3)CC2)cc1OC	54	0	0	0	0	0
OC(CNc1ccccc1)Cn1ccc2ccccc21 (configuration not stated)	52.4	0	0	0	0	0
CC(=O)CCc1ccc(OCC(O)CNC2CCCc3ccccc32)cc1 (configuration not stated)	70	0	0	0	0	0

Screens deposited in PubChem by The Scripps Research Institute Molecular Screening Center.
